p53 reactivator: restores transcriptional activity of mutant p53. H1299 p53-A138V BP100-luciferase reporter, luminescence, 24 h. Potency, µM (highest dose often 92.2 µM), for inactives: at the highest dose activity change, positive = activation, usual class: activators. 320,000 compounds, 0.063% hits. AID 504706; note: potency is the fitted concentration of half-maximal effect; % of control where 0% means no effect; nearly all actives have a fitted effect of over 45% in size
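H1299 (p53-null), stable ts p53-A138V + BP100-Luc; 1000 cells/well, Opti-MEM/10% FBS; cpd 4 pt, 1:5; 24 h, 37 deg C, 5% CO2; detection reagent 10 min RT; luminescence.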
Pin1 inhibitor: human Pin1 inhibition | Pin1 FP peptide displacement, HiFluor488, 10 min | Potency, µM (top dose mostly 115 µM), inactives show at the top dose activity, negative = inhibition, usual class: inhibitors | 390,000 compounds, 0.009% hits | AID 504891; active = well fitted inhibition curve with a large enough effect in the polarisation, with a control signal flat, not every such curve was filed as active; inconclusive = small, poorly fitted or top-dose-only effect, or effect the other way, or a change in a side signal; inactive = no such curve, though single readings can be large or run the other way; the % refers to the polarisation; note: potency is the fitted concentration of half-maximal effect; % is set by controls: 0 for no effect and ±100 for the full control effect
Target sequence (Q13526 whole entry, looked up): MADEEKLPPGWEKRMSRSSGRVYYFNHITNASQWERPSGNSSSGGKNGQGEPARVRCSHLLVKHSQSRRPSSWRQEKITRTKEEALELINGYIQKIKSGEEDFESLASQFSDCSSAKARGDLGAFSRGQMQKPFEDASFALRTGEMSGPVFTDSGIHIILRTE
PI4K2A block: blocks human PI4K2A kinase activity; activity change, negative = inhibition, % at 76.9 µM; Q9BTU6; purified PI4K2A, ADP-Glo luminescence, 1 h; stronger effect = lower value; 420,000 compounds, 0.13% hits; in the data active = activity change below about -50%; inconclusive = mostly about -30% to -49%;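 note: -100% = wells without enzyme as full effect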
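In this quantitative HTS, ADP production by PI4K2A was quantified luminescently after 1 h at ambient temperature; 100 microM adenosine served as plate-quality control.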
Giardia killer: Giardia lamblia killing; activity change, % at 7.66 µM, hits read low; AID 540267; Giardia lamblia trophozoite viability; 340,000 compounds, 0.15% hits; in the data active = activity change below about -80%; inconclusive = between about -30% and that limit;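 note: parasites exposed to compound for two days anaerobically before the ATP read; % is set by controls: 0 for no effect and ±100 for the full control effect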
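Killing of trophozoites was scored by loss of ATP luminescence after a 48 hrs anaerobic exposure to compounds at 37 deg C, using 100 cells per well.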
B2AR arrestin: beta2AR (human) beta-arrestin recruitment activity; P07550; beta-arrestin recruitment to beta2AR, cell-based reporter; Potency, µM (top dose mostly 46.1 µM), for the others: at the highest dose activation, most hits filed as activators; 330,000 compounds, 0.02% hits; AID 492947;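 note: potency is the fitted concentration of half-maximal effect; 0% = DMSO controls and full agonism = EC100 isoproterenol or metaproterenol; nearly all actives have a fitted effect of over 65% in size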
Epigenetic derep: regulators of epigenetic silencing causing reporter derepression in mouse cells. AID 1865. 280,000 compounds, 0.2% hits. Potency, µM (highest dose often 53.9 µM), without a hit: at the highest dose GFP activation, most hits filed as activators. murine LDR cells, GFP reporter derepression, 30 h; note: potency is the fitted concentration of half-maximal effect; % of control where 0% means no effect; nearly all actives have a fitted effect of over 60% in size
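Murine LDR cells carrying a silenced, genomically integrated CMV-driven GFP reporter were exposed to compound for 30 hours at 37 C. After PBS washes, GFP-positive cells (20–120 um objects) were counted by laser-scanning microplate cytometry.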
* marks the source's active call; other numbers are inactive results; ? = inconclusive; . = not tested or not shown. This is a sample that favours compounds with a hit; in the whole collection about 0.44% have one here. Unless noted, calls come from the whole dose curve; as a rule, active = well fitted curve in the direction sought with a large enough effect; inconclusive = small, poorly fitted or top-dose-only effect, or another doubt; inactive = no such curve, though single readings can be large; an effect the other way counts as inactive or inconclusive.

SMILES | p53 reactivator | Pin1 inhibitor | PI4K2A block | Giardia killer | B2AR arrestin | Epigenetic derep
CCOc1ccc2nc(NC(=O)c3ccco3)sc2c1 | -5% | 2% | -9 | -20 | 0% | .
O=c1[nH]c(=S)[nH]c2c1C(c1ccc(Br)cc1)c1c([nH]c(=S)[nH]c1=O)O2 | -4% | . | -56* | 19 | 0% | .
O=C1N/C(=C/c2ccc(N3CCOCC3)o2)C(=O)N1c1ccccc1 | -20% | ? | -12 | ? | -1% | ?
COc1cc(C(=O)/C=C/c2cccnc2)c([N+](=O)[O-])cc1OC | -28% | -11% | -7 | -90* | 0% | .
O=C1c2ccccc2C(=O)N1c1cccc(Cl)c1 | . | -7% | . | . | . | .
O=C(Nc1nc(-c2ccccn2)cs1)c1ccc(Cl)s1 | 19% | 1% | 0 | -26 | 0% | 22µM*
CCC(=O)NC(c1ccco1)c1cc(Cl)c2c(c1O)NCCC2 (stereo not drawn) | . | -1% | . | . | . | .
Nc1ccc(C(=O)N2CC3CC(CN(Cc4ccccc4)C3)C2)cc1 | . | . | 1 | . | . | .
O=C(N/N=C/c1cccc2ccccc12)c1cccnc1 | 2% | -7% | 4 | 10 | 0% | .
COc1ccc(CCC(=O)Nc2c(-c3ccc(N(C)C)cc3)[nH][nH]c2=O)cc1 | . | . | -64* | . | . | .
COc1ccc(-c2cc3nc(C)n(N)c(=O)c3s2)cc1 | -13% | 17% | -87* | ? | -1% | 0%
COc1ccc(Nc2nc(C#N)nc(NC3CCCC3)n2)cc1 | . | 8% | . | . | . | .
COc1ccc2c3n([n+]([O-])c2c1)CCN=C3c1ccc(C)cc1 | 19% | 3% | 1 | -90* | 0% | .
CCCCC(=O)NC(c1ccccc1OC)c1ccc2cccnc2c1O (stereo not drawn) | ? | 2% | 8 | ? | 3% | 3.5µM*
Cc1cc(C)c2nc(SCC(=O)N3CC(=O)Nc4ccccc43)c(C#N)cc2c1 | 12% | ? | -6 | -20 | 0% | 10µM*
CC(C)CNC(=S)NC(=O)c1csc([N+](=O)[O-])c1 | 10% | 14% | -7 | -87* | -1% | -2%
O=C(CNc1cccc([N+](=O)[O-])c1)N/N=C/c1ccc([N+](=O)[O-])o1 | 1% | -8% | 1 | -107* | 0% | 0%
O=[N+]([O-])c1cnc2ccccn12 | -4% | -2% | 8 | -82* | 0% | 0%
N#Cc1c(NC(=O)c2ccc([N+](=O)[O-])o2)sc2c1CCC2 | ? | ? | 10 | -94* | 0% | .
O=[N+]([O-])/C(=C\Nc1ccccc1Cl)S(=O)(=O)c1ccccc1 | -2% | . | . | . | -1% | 2%
COC(=O)c1cccc(NC(=O)c2cccc(OC)c2)c1 | . | 4% | ? | 19 | . | -1%
CCCCOC(=O)CCCCCCCCC(=O)OCCCC | . | . | -3 | . | . | .
Cc1cc2c(s1)c1cnn(Cc3cc(F)cc(F)c3)c(=O)c1n2C | . | 3% | . | . | . | .
Cc1nn2c(NCc3ccccn3)c3c(nc2c1-c1ccccc1)CCC3 | 9% | 20% | -1 | -13 | 0% | 22µM*
Cc1ccccc1-c1nc(-c2cccnc2)no1 | 28% | -3% | -2 | 9 | -1% | -1%
N#Cc1nc(Nc2cccc(F)c2)nc(NC2CCCC2)n1 | . | -9% | . | . | . | .
Cc1ccc(C)c(S(=O)(=O)/N=C2\C=C(NS(=O)(=O)c3ccccc3)C(=O)c3ccccc32)c1 | 0% | -11% | -14 | -12 | 0% | .
COc1ccc(/C=N/NC(N)=S)cc1 | 2% | 0% | 6 | -1 | 0% | -3%
COc1ccc(-c2cnc(N3CCC(C(N)=O)CC3)s2)cc1OC | . | -3% | . | . | . | .
